Shown are actives, neighbours in structure and some others; about 4.6% of the full set was active somewhere.
TRHR ag: qHTS for Small Molecule Agonists and Allosteric Enhancers of Human TRH Receptor: Primary Screen for Agonists. TRHR cells, calcium flux fluo-8, FDSS agonist mode. Thyrotropin-releasing hormone receptor (Homo sapiens), P34981. 360,000 compounds, 0.18% hits. activation, % at 2 µM; note: 0% is about no effect
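Fluo-8-loaded TRHR cells; 10 s baseline, compound added, kinetic Ca2+ fluorescence read 1/s, agonist mode.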
D1 antagonist: Antagonist of Human D 1 Dopamine Receptor: qHTS | D(1A) dopamine receptor (Homo sapiens), P21728 | HEK293 TREx D1 cells, calcium flux, dopamine EC80; stronger effect = lower value | activity change, negative = inhibition, % at 10 µM | 360,000 compounds, 3.2% hits; in the data active = activity change below about -30%; note: % is set by controls: 0 for no effect and ±100 for the full control effect
Target sequence (P21728 whole entry, looked up): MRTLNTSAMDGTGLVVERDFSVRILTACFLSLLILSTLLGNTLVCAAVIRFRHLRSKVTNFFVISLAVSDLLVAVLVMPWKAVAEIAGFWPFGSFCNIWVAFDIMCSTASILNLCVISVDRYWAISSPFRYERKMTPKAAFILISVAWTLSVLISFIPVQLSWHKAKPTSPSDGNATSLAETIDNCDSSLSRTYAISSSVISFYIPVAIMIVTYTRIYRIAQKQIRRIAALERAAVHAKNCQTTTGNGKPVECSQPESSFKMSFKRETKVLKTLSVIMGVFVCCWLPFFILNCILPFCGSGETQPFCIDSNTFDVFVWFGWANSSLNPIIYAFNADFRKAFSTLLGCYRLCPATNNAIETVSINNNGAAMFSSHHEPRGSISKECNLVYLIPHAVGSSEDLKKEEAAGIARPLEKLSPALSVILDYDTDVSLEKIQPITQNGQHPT
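Allosteric or orthosteric antagonism assessed as attenuation of the calcium response to EC80 dopamine, added 180 s after compound, in induced HEK293 Trex D1 cells loaded with no-wash calcium dye.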
D1 ag: Allosteric Agonists of the Human D1 Dopamine Receptor: qHTS; 360,000 compounds, 1% hits; AID 504660, 2011; activation, % at 2 µM; D(1A) dopamine receptor (Homo sapiens), P21728; HEK293 T-REx D1 cells, calcium flux, agonist mode; note: 0% is about no effect
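Tetracycline-induced HEK293 TREx D1 cells, force-coupled to calcium signalling, were dye-loaded with a no-wash calcium kit. Compound was pin-added after a 10 s baseline. Fluorescence was read kinetically at 1 cycle/s for 180 s, with calcium rises flagged as agonism.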
TRHR PAM: qHTS for Small Molecule Agonists and Allosteric Enhancers of Human TRH Receptor: Primary Screen for Enhancers; Thyrotropin-releasing hormone receptor (Homo sapiens), P34981; TRHR cells, fluo-8 calcium fluorescence, EC20 TRH enhancement; enhancement, % at 2 µM; 360,000 compounds, 0.66% hits; AID 493056, 2011; in the data active = enhancement above about 30%; note: 0% is about no effect
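Enhancer read-out: after compound pinning and an initial kinetic agonist-mode read, an EC20 of TRH (10 nM final) was injected and fluo-8 calcium signal (Ex 480/Em 530) followed at 1 s/cycle for 100 cycles in TRHR-expressing cells.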
D1 potentiator: Potentiators of Human D1 Dopamine Receptor: qHTS. AID 504651, 2011. HEK293 TREx D1 cells, calcium flux, dopamine EC20 potentiation. 360,000 compounds, 0.036% hits. D(1A) dopamine receptor (Homo sapiens), P21728. potentiation, % at 10 µM; in the data active = potentiation above about 30%; note: 0% is about no effect
Active calls of the source: *; . = no result shown; ! = a repeat was not active. Cut-off read from the data, not from the text of the source, unless noted: active = activation above about 30%; inactive = the rest.

SMILES	TRHR ag	D1 antagonist	D1 ag	TRHR PAM	D1 potentiator
COc1ccc(-c2cc(C)no2)cc1S(=O)(=O)NC(C)C	0	5	1	-3	0
Cc1cccc(C(=O)NC(=S)NNC(=O)c2ccc(Cl)cc2)c1	29	34	172*	4	24
NS(=O)(=O)c1ccc(NS(=O)(=O)c2ccc3c(c2)OCCO3)cc1	0	-6	5	0	-13
N#C/C(=C(/O)c1ccc2c(c1)OCO2)c1nc2cc(C(F)(F)F)ccc2s1	-1	-41*	15	-6	-3
CN1CCN(CCCNC(=O)Cn2ncc3c4ccccc4n(C)c3c2=O)CC1	1	-3	2	-4	3
Cc1cc(C)c(S(=O)(=O)c2ccc(Cl)cc2)c(=O)[nH]1	0	4	2	6	3
COc1ccc(CCNC(=O)CCS(=O)(=O)c2cc(Br)cc3c2N(C(C)=O)CC3)cc1OC	0	3	-2	-11	1
CNC(=O)c1ccc2c(c1)nnn2C	1	-87*	1	-17	-8
COc1ccc(-n2cc(-c3ccccc3)c3c(SC(C)C(C)=O)ncnc32)cc1 (centres undefined)	1	-6	3	-11	1
CCN(CC)S(=O)(=O)c1cccc(C(=O)N/N=C2\CC(=O)CC(C)(C)C2)c1	3	-18	4	-5	-2
O=C(CN1CCN(S(=O)(=O)c2ccccc2F)CC1)Nc1ccnn1C1CCCC1	0	-40*	6	0	-10
Cc1nc(SCC(=O)c2ccc(F)cc2)c([N+](=O)[O-])[nH]1	0	-3	1	-1	1
CCOCCCNC(=O)C1CCN(C(=O)c2cc3sccc3n2C)CC1	0	-84*	-1	4	-6
COc1cc(C(=O)Nc2ccccc2-c2nc(-c3ccccc3)no2)cc(OC)c1OC	50*	-12	1	6	-5
CN(C)CCn1c2c(c(SCC(=O)Nc3ccc(F)cc3F)nc1=O)CCC2	0	.	1	-2	-2
C=CCc1ccccc1OCCNCc1ccccc1	0	-50*	12	5	-17
COc1ccc(C2C3C(=O)N(N(C)c4ncc(C(F)(F)F)cc4Cl)C(=O)C3ON2C)cc1 (centres undefined)	0	-31*	5	2	-2
CCOC(=O)c1c(S(=O)(=O)N2CCC(C(=O)N3CCN(c4cc(C)ccc4C)CC3)CC2)c(C)n(C)c1C	-1	-92*	0	1	-2
COc1ccc(C2C(C(=O)Nc3ccccc3)=C(C)Nc3nc(-c4ccc(Cl)cc4)nn32)cc1 (centres undefined)	0	-4	5	24	-1
O=C(Nc1ccc(Oc2cccc(C(F)(F)F)c2)nc1)c1cccs1	-1	-45*	32*	5	-2
Cc1ccc(N2CCN(C(=O)NCc3noc4ccc(C)cc34)CC2)c(C)c1	0	-4	2	2	-4
CCCc1cc(C(=O)NCc2ccco2)no1	0	-35*	0	-2	-9
Cc1ccc2[nH]c(CSc3nnc(NC(=O)c4ccccc4F)s3)cc(=O)c2c1	0	-32*	1	0	0
CNC(=O)COC(=O)c1ccccc1C(=O)c1ccc(Cl)c([N+](=O)[O-])c1	-1	-13	1	-7	-5
COc1ccc(NC(=O)CN2C(=O)C(c3ccc(C)cc3)=NC23CCCCCC3)cc1Cl	0	-5	4	2	-2
SMILES	TRHR ag	D1 antagonist	D1 ag	TRHR PAM	D1 potentiator
CCc1nnc(NS(=O)(=O)c2ccc(NC(=S)NC(=O)c3ccc(OC)c(OC)c3)cc2)s1	0	-2	2	-5	5
CCOc1ccc(N(C(=O)c2ccccc2F)S(=O)(=O)c2ccc3c(c2)n(C)c(=O)n3C)cc1	0	-2	1	-5	2
CCCCCc1cc(=O)oc2c(C(CCN3CCCC3)c3cc(OC)c(OC)c(OC)c3)c(OC)cc(OC)c12 (centres undefined)	-1	-34*	37*	1	-13
Cc1ccc(NC(=O)NCc2cccn2Cc2ccccc2)c(C)c1	0	-7	4	-4	0
Cc1ccc2nc(NC(=O)C3CC(=O)N(Cc4ccco4)C3)sc2c1 (centres undefined)	1	2	13	36*	-3
CCCCn1c(=N)n(CC(=O)C(C)(C)C)c2ccccc21	0	35	3	10	-4
Cc1cn2c(=O)cc(COC(=O)c3cccc(NC(=O)COc4ccccc4Cl)c3)nc2s1	0	10	2	-1	0
COc1ccc(CN2CCC(CO)(CCOc3ccccc3)CC2)cc1C	4	17	48*	4	-2
CCCCOc1ccc(-c2cc(C(F)(F)F)c(C#N)c(SCC(=O)O)n2)cc1	0	-3	68*	8	-6
COc1ccc(NC(=O)CCc2c(C)nn(-c3ccc(N4CCCCC4)nn3)c2C)cc1Cl	0	-12	0	3	7
CCOc1ccccc1NC(=O)C1CCCN(c2ncnc3onc(-c4ccc(F)cc4)c23)C1 (centres undefined)	0	3	1	9	-2
COc1ccc(C)cc1N/C(N)=N/c1nc(C)cc(C)n1	3	-75*	11	2	-6
Cc1nn(CC(=O)N2CCN(c3ccccc3)CC2)c(=O)c2cc3sccc3n12	0	-2	0	-7	-1
CN(C(=O)COC(=O)COc1ccc2c(c1)CCC2)c1c(N)n(Cc2ccccc2)c(=O)[nH]c1=O	1	-31*	1	11	-6
CCc1ccc(NS(=O)(=O)c2[nH]ncc2C(=O)OC)cc1	0	-38*	0	11	0
Cc1ccc2c(=O)cc(C(=O)N(Cc3ccc(C(C)(C)C)cc3)C3CCS(=O)(=O)C3)oc2c1 (centres undefined)	0	-75*	0	-3	-3
O=S(=O)(NCc1ccccc1)c1ccc(S(=O)(=O)N(Cc2ccccn2)Cc2ccco2)cc1	-1	-34*	26	-2	-11
Cc1c(C(=O)Nc2cccc(C#N)c2)sc2nc3n(c(=O)c12)CCCCC3	0	4	2	-4	-3
CN(C)S(=O)(=O)c1ccc2c(c1)N(CC(=O)N1CCN(c3ccc(F)cc3)CC1)CCS2	0	6	2	-7	1
Cc1cc(NS(=O)(=O)c2ccc(NC(=O)c3c(F)c(F)c(F)c(F)c3F)cc2)nc(C)n1	0	-49*	3	1	-8
O=C(Nc1nnc(N2CCCCCC2)s1)c1cc(-c2ccc(Br)cc2)on1	0	-48*	0	0	0
CCOc1ccc(NC(=O)c2oc3ccccc3c2NC(=O)c2c(F)cccc2F)cc1	-2	-19	8	-1	-4
Cc1nc2nc(SCc3c(F)cccc3Cl)nn2c(C)c1Cc1ccccc1	2	14	-1	-4	-2
